Assay outcomes deposited in PubChem by National Center for Advancing Translational Sciences (NCATS).
Rows were chosen to be rich in hits. Some 7.5% of all compounds tested hit in one or more screens of this group.
ELG1 genotoxic: induces genotoxicity in HEK293T cells with luciferase-tagged ELG1. HEK293T ELG1-luciferase reporter, luminescence, 16 h. AID 504466. Potency, µM (highest dose often 46 µM), usual class: activators. 330,000 tested, 1.3% active; further: nearly all actives have a fitted effect of over 60% in size
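DMSO vehicle served as control against compound-treated ELG1-luciferase HEK293T cells; exposure lasted 16 hr at 37 °C and 5% CO2, followed by ONE-Glo luminescence detection after 30 min.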
KinaseGlo FLuc: Kinase-Glo luciferase inhibition (counter-screen); Q27757; Kinase-Glo luciferase, ATP luminescence, 8 min; Potency, µM (titrated, usually from 38.3 µM), most hits filed as inhibitors; 200,000 tested, 0.28% active; further: nearly all actives have a fitted effect of over 60% in size
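Compound is pinned into ATP-containing buffer (10 uM ATP, imidazole pH 7.2, 7 mM MgCl2). Kinase-Glo luciferase reagent is then added. Light output is recorded following an 8-min room-temperature incubation.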
SMN2 splice enh: SMN2 splice variant enhancement | HEK293 SMN2-luciferase splicing reporter, luminescence, 30-36 h | Potency, µM (highest dose often 46.1 µM), most hits filed as activators | 210,000 tested, 2.8% active; further: nearly all actives have a fitted effect of over 55% in size
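HEK293 cells carry an SMN2 minigene-luciferase reporter in which exon 7 inclusion puts luciferase in frame. Cells were seeded at 2000 cells/well, attached for 10-12 hours, then exposed to compounds for 30-36 hours at 37C before ONE-Glo luminescence.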
Rab9 prom act: Rab9 promoter activation. 320,000 tested, 2.8% active. Huh7 Rab9 promoter-luciferase reporter, luminescence, 24 h. Potency, µM (titrated, usually from 9.22 µM), most hits filed as activators; further: nearly all actives have a fitted effect of over 60% in size
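Huh7 reporter line, Rab9 promoter upstream of luciferase. Compound exposure 24 h at 37 °C in reduced-serum medium with 10% FBS. Read-out: luminescence.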
FLuc counter: firefly luciferase modulation, counter-screen for miR-21 project; P08659; purified FLuc, Km substrates, luminescence inhibition; Potency, µM (top dose mostly 57.5 µM), most hits filed as inhibitors; 360,000 tested, 6.9% active; further: nearly all actives have a fitted effect of over 55% in size
Target sequence (P08659 whole entry, looked up): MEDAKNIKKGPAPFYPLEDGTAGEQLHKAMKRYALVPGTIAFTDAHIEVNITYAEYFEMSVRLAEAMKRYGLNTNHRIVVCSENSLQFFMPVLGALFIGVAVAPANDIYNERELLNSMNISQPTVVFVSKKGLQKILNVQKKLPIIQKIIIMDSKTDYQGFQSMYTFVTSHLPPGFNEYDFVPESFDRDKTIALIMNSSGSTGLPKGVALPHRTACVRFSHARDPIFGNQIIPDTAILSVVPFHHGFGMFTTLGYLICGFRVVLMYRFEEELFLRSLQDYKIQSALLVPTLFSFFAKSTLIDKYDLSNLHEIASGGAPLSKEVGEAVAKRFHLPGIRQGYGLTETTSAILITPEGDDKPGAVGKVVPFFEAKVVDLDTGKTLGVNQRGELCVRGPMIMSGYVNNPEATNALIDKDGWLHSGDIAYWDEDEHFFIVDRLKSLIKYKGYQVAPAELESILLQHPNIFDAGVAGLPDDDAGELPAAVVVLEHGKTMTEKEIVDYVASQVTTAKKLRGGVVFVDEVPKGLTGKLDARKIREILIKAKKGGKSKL
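Purified P. pyralis luciferase (10nM final) with 10uM D-luciferin and 10uM ATP (Km levels) in 50mM Tris acetate pH 7.5, 10mM Mg acetate, 0.01% Tween-20, 0.05% BSA; qHTS 6-point titration, ~60 µM downward; luminescence read.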
NPC1 prom act: NPC1 promoter activation; Potency, µM (doses to about 9.22 µM), hits mostly activators; 320,000 tested, 2.4% active; AID 485313; Huh7 NPC1 promoter luciferase reporter, 24 h; further: nearly all actives have a fitted effect of over 60% in size
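Luminescence from an NPC1 promoter-driven luciferase reporter in stably transfected Huh7 cells was measured after 24 h compound treatment at 37 °C, followed by 10 min ambient incubation with luciferase detection reagent.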
Hits are given with their value; . = inactive; ? = inconclusive; / = no result shown; [ ] = dose if it differs, or a comment. The call rests on the fitted dose curve; in most records, active means well fitted curve in the direction sought with a large enough effect; inconclusive means small, poorly fitted or top-dose-only effect, or another doubt; inactive means no such curve, though single readings can be large; an effect the other way counts as inactive or inconclusive.

SMILES	ELG1 genotoxic	KinaseGlo FLuc	SMN2 splice enh	Rab9 prom act	FLuc counter	NPC1 prom act
COc1cc(NS(=O)(=O)c2ccc3c(c2)CCCN3C(C)=O)cc(OC)c1OC	/	/	/	/	.	/
CCOc1ccc(CNC(=O)c2cnc3sc(N4CCCCCC4)nn3c2=O)cc1OC	/	/	/	/	.	/
Cc1cccnc1NC(=S)Nc1ccc(Br)cc1Cl	?	.	25.1µM	3.16µM	4.78µM	3.16µM
N#CCCN1CCN(C(=S)c2ccc(-c3ccc(Cl)c(Cl)c3)o2)CC1	?	.	.	.	15.1µM	.
CC#CCCCC(=O)Nc1cccc(C(=O)O)c1	.	.	?	3.2µM	24µM	?
Cc1cc(C)cc(NC(=O)C(=O)NCC(c2cccnc2)N2CCN(c3ccccc3)CC2)c1 (stereo not drawn)	/	/	/	/	.	/
CCOc1ccccc1NC(=O)Nc1ccc(OC)nc1	.	/	/	.	?	.
COc1ccccc1/C=C/C=N/n1c(-c2ccc(F)cc2)n[nH]c1=S	.	/	/	.	?	.
Cc1ccc(S(=O)(=O)c2cn(Cc3ccccc3)c3cc(N4CCCC4)c(F)cc3c2=O)cc1	/	/	/	/	.	/
CC(C)(C)c1ccc(N2C(=N)SCC2=O)cc1	.	/	/	.	.	.
O=[N+]([O-])c1ccc(N/N=C/c2ccc(OCc3cccc4ccccc34)cc2)nc1	20.6µM	.	.	.	.	.
C=CCOc1ccc(C=Nc2ccc(OC)cc2)c(O)c1	.	/	/	.	8.49µM	.
CC(=O)N1CCN(C(=O)c2ccc3oc(CCCc4ccccc4)nc3c2)CC1	.[9.26 µM]	/	/	.	.	.
Cc1ccc(OCCC(=O)OCC(=O)Nc2ccc3c(c2)OCCO3)cc1	.	/	/	.	?	.
CC(C)[C@H](NC(=O)OC(C)(C)C)C(=O)N1CCC(C(=O)N[C@@H](C)C(=O)Nc2ccc(F)cc2)CC1	.	/	/	.	.	.
CCc1ccc(OC(=O)c2cccnc2)cc1	.	/	/	.	10.7µM	.
O=C(COc1ccccc1)NCC(c1ccc(Cl)cc1)N1CCCCC1 (stereo not drawn)	/	/	/	/	.	/
CC(C)n1c(NCc2nc3ccccc3n2C)nc2ccccc21	.	.	.	.	.	.
O=C(O)c1ccc(N/N=C/C=C/c2ccccc2)cc1	?	/	/	0.251µM	0.601µM	0.316µM
COc1cccc(NC(=O)Nc2ccc3nc(C)c(C)nc3c2)c1	.	/	/	.	?	.
Cc1csc2nc(COC(=O)c3ccccc3NC(=O)c3ccc(C(C)(C)C)cc3)cc(=O)n12	/	/	/	/	2.69µM	/
CCOC(=O)c1cc2c(=O)c3ccccc3oc2nc1C	9.2µM	/	/	?	6µM	.
COc1ccccc1-c1nnc(NC(=O)C(C)C)s1	.	.	.	.	?	?
CCC(=O)N1c2ccccc2CC1C(=O)NCc1cc(Br)ccc1OC (stereo not drawn)	/	/	/	/	.	/
O=C(Nc1ccc2oc(-c3ccncc3)nc2c1)c1ccc2c(c1)OCCO2	.	/	/	.	1.7µM	.
SMILES	ELG1 genotoxic	KinaseGlo FLuc	SMN2 splice enh	Rab9 prom act	FLuc counter	NPC1 prom act
CN(C)c1ccc(-c2c(-c3ccc4c(c3)OCO4)noc2-c2ccsc2)cn1	.	/	/	.	?	.
C=CCn1c(O)c(N=NC(=O)OC(C)(C)C)c2ccccc21	.	.	.	.	17µM	.
COc1ccc(/C=C\c2onc(C)c2S(=O)(=O)N2CCC(C(=O)Nc3ccc(Cl)cc3)CC2)cc1	/	/	.	/	.	/
CSc1ccccc1OCc1cc(C(=O)N(C)Cc2nonc2C)no1	?	/	/	2µM	13µM	2.2µM
CSc1nsc(/C=C/Nc2ccc(C)cc2)c1C#N	/	.	?	/	1.35µM	/
Cc1ccc(-c2cc3nc(-c4ccc(Br)cc4)cc(N)n3n2)cc1	.	.	.	.	.	.
COc1ccc(C)cc1NC(=O)Cc1c(C(=O)O)c(C)cn1C	/	/	/	/	.	/
Fc1cccc2sc(Nc3nc4ccccc4s3)nc12	?	.	10µM	?	?	?
Cc1cccc(NC(=O)c2cc3ccccc3o2)c1	21µM	?	13µM	1.4µM	3.8µM	1.3µM
Cc1ccc(N2CCN(c3ccc(NC(=O)CCC(=O)O)cc3)CC2)cc1	.	.	.	.	.	.
CCOC(=O)c1sc(NC(=S)NC(=O)CC(C)C)cc1C	.	.	.	?	19µM	.
Cc1nc(-c2ccc(F)cc2)sc1CCNC(=O)c1cccs1	/	/	/	/	.	/
Nc1nonc1-c1noc(COc2ccccc2Cl)n1	5.17µM	.	11.2µM	1.12µM	4.78µM	1.41µM
CC(=O)OCC(=O)c1c[nH]c2ccccc12	.	.	.	.	.	.
C#CCn1c(C2CC(=O)N(c3ccc(OC)cc3)C2)nc2ccccc21 (stereo not drawn)	/	/	.	/	.	/
Cn1c(NC(=O)c2ccccc2NC(=O)C(C)(C)C)nc2ccccc21	.	.	.	.	26.9µM	.
Cc1cc(N2CCC(C)CC2)nc2ccc(NC(=O)CCC(=O)N3CCN(c4ccccc4F)CC3)cc12	/	/	.	/	4.8µM	/
CCOC(=O)N1CCN(CC(=O)Nc2nc3ccccc3s2)CC1	.	/	/	.	.	.
CCCn1c2ccccc2c2cnn(CC(=O)N(C)c3ccc(F)cc3)c(=O)c21	/	/	/	/	.	/
CC(C)C[C@@H](CC(=O)N[C@@H](CCC(=O)O)CC(=O)O)NC(=O)[C@@H]1CCCC[C@H]1NC(=O)C[C@H](CCCN)NC(=O)C[C@H](Cc1c[nH]c2ccccc12)NC(=O)[C@@H]1CCCC[C@H]1N	/	.	.	/	/	/
COc1ccc2c(c1)CCc1c(C(=O)N(C)c3ccccc3)noc1-2	?	.	5.01µM	?	13.5µM	?
CCc1ccc(-c2cn3c(n2)sc2cc(C(=O)NCCC4=CCCCC4)ccc23)cc1	/	/	/	/	.	/
CCc1c2c(nc3c(C(C)C)cccc13)-c1cccc(=O)n1C2	/	.	.	/	/	/
CCCCOc1ccc2ccccc2c1C=O	.	.	.	.	21µM	.
Clc1cc(NCc2cccs2)ccc1N1CCOCC1	18.4µM	.	?	?	?	?
SMILES	ELG1 genotoxic	KinaseGlo FLuc	SMN2 splice enh	Rab9 prom act	FLuc counter	NPC1 prom act
COCCn1c(=S)[nH]c2sc3c(c2c1=O)CCC(C)C3 (stereo not drawn)	.	/	/	.	16.9µM	.
Cc1nn(C(=O)c2c(F)cccc2F)c(C)c1S(=O)(=O)N1CCCCCC1	/	/	/	/	.	/
Cc1ccc2oc(-c3cccc(NC(=O)Cc4ccc(Cl)cc4)c3)nc2c1	/	/	.	/	.	/
O=C(O)CC(C(=O)O)N1C(=O)/C(=C/C=C/c2ccco2)SC1=S (stereo not drawn)	.	/	/	.	12µM	.
CN(C)c1ccc(C(=O)c2ccc(O)cc2O)cc1	?	.	?	.	10.7µM	?
COc1ccc(C2=NOC(C(=O)N3CCCc4ccccc43)C2)cc1 (stereo not drawn)	.	.	.	.	13µM	.
COc1cc(/C=N/NC(=O)c2cc(-c3ccccc3)n[nH]2)cc(OC)c1OC	/	.	/	/	/	/
